Screens: PubChem BioAssay, several laboratories
Sampled rows, rich in hits. Any-hit rate of the full collection: about 3.8%.
Pemphigus Ab inh – blocks pemphigus antibody binding to human desmoglein-3. binding (percent of control), % at 10 µM. P32926. AID 588358. 310,000 tested, 0.48% active. DSG3-coupled beads, scFv-anti-DSG3-GFP binding, flow cytometry; stronger effect = lower value;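 active = binding more than 3 SD below its plate's average and above zero; inconclusive = below that plate limit but binding exactly zero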;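 also: hits lower antibody fragment binding to DSG3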
PAFAH1B2 FP inh – inhibitors of human PAFAH1B2; P68402; recombinant PAFAH1B2, FP-rhodamine activity probe, fluorescence polarization; inhibition, % at 3.39 µM; 340,000 tested, 1.2% active;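 active = inhibition above the mean of all tested compounds plus 3 SD, cut at about 24% in these data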;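 also: 0% = enzyme with DMSO and 100% = wells lacking PAFAH1B2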
Target sequence (P68402 whole entry, looked up): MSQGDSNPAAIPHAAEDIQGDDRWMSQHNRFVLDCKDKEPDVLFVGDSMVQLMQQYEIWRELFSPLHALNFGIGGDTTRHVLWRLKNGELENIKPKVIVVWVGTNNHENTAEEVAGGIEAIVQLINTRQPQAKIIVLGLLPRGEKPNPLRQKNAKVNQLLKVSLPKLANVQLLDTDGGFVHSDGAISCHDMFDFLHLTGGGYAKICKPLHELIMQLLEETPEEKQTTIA
PAFAH1B3 FP inh – PAFAH1B3 (human) inhibition. inhibition, % at 3.39 µM. AID 492972. Q15102. recombinant PAFAH1B3, FP-rhodamine probe, fluorescence polarization. 340,000 tested, 0.28% active;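 active = inhibition above the screen-wide average of all tested compounds plus 3 SD, cut at about 25% in these data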;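 also: 0% = enzyme with DMSO only and 100% = wells lacking PAFAH1B3 protein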
Target sequence (Q15102 whole entry, looked up): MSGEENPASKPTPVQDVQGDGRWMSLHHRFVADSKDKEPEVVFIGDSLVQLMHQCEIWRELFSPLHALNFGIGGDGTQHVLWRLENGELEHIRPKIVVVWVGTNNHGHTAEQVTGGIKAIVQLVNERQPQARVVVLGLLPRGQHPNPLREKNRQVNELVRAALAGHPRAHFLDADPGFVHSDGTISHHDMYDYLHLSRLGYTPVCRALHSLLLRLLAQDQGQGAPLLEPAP
pPAFAH inh – pPAFAH (human) enzyme inhibition; AID 463082; inhibition, % at 3.39 µM; recombinant pPAFAH, FP-rhodamine probe fluorescence polarization; 330,000 tested, 1.5% active;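 active = inhibition above the mean inhibition across the screen plus 3 SD, cut at about 25% in these data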;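 also: inhibitors block binding of the rhodamine activity-based probe so polarization drops; 0% = enzyme with DMSO and 100% = wells lacking pPAFAH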
PfM18AAP inh – PfM18AAP enzyme inhibition. recombinant PfM18AAP, H-Glu-NHMec fluorogenic cleavage. inhibition, % at 7.35 µM. 290,000 tested, 1.2% active. AID 1822;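 active = inhibition above the campaign mean inhibition over all tested compounds plus 3 SD, cut at about 28% in these data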;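 also: 0% = plate median of test compound wells and 100% = 2 mM ZnCl2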
PAFAH2 inh – PAFAH2 (human) inhibition; Q99487; recombinant PAFAH2, FP-rhodamine activity probe, fluorescence polarization; inhibition, % at 3.39 µM; 340,000 tested, 0.99% active; AID 492956;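 active = inhibition above the mean over all tested compounds plus 3 SD, cut at about 30% in these data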;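 also: inhibitors block probe labeling of enzyme so polarization drops; 0% = enzyme with DMSO and 100% = wells lacking PAFAH2 protein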
pPAFAH FP conf – confirmation of human plasma PAF acetylhydrolase (pPAFAH) inhibitors; 2,300 tested, 72% active; shares compounds with pPAFAH inh; inhibition, % at 3.39 µM; recombinant pPAFAH, FP-Rh probe fluorescence polarization; AID 463230;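 active = mean inhibition of the triplicate above the hit cutoff set for the earlier primary screen, cut at about 25% in these data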;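 also: 0% = enzyme with DMSO and 100% = wells lacking pPAFAH enzyme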
Numbers without * were called inactive; ? = inconclusive; / = no result given.

SMILES	Pemphigus Ab inh	PAFAH1B2 FP inh	PAFAH1B3 FP inh	pPAFAH inh	PfM18AAP inh	PAFAH2 inh	pPAFAH FP conf
CC(NC(=O)COC(=O)/C=C/c1cccc(C(F)(F)F)c1)c1ccccc1 (configuration not stated)	103	-2	5	3	-2	16	/
Oc1ccccc1-c1nc2c3ccccc3c3ccccc3c2[nH]1	98	27*	43*	45*	0	59*	27*
CCOC(=O)N1CCN(S(=O)(=O)N2CCCC(C(=O)NCCCN3CCCCC3CC)C2)CC1 (configuration not stated)	?	-7	2	2	-1	-4	/
O=C(NC(=S)Nc1ccccc1)c1ccc(-c2ccccc2)cc1	108	3	7	0	4	5	/
N#Cc1c(N2CCCC(O)C2)nc(N)c2c(N)nc3c(c12)CC(=O)N3C12CC3CC(CC(C3)C1)C2 (configuration not stated)	/	46*	51*	45*	6	46*	22
Cc1oc(-c2ccc(Cl)cc2)cc1-c1nn2c(-c3ccoc3C)nnc2s1	100	3	-1	53*	19	28	43*
Cc1cc(C)n(CC(C)Nc2nc3nonc3nc2N2CCCCC2)n1 (configuration not stated)	99	2	7	-4	1	4	/
Oc1ccc(/C=N/N=C(c2ccccc2)c2ccccc2)c(O)c1O	52	1	21	59*	24	3	83*
Cc1c(OCC(=O)N[C@@H](Cc2ccccc2)C(=O)O)ccc2c3c(c(=O)oc12)CCC3	93	5	2	8	-2	5	/
Cc1ccc(NS(=O)(=O)c2cccc(C(=O)NCC3(N(C)C)CCCCC3)c2)cc1	107	8	11	60*	4	6	53*
CCOC(=O)C1=C(C)N(C[C@@H]2CC[C@@H](Cc3ccc(-c4ccccc4)cc3)O2)C(=O)NC1c1ccc(C(F)(F)F)cc1 (some centres not stated)	98	7	2	8	/	1	/
CCCCN1Cc2c(nc3cc(-c4ccco4)[nH]n3c2=O)C1=O	110	12	12	63*	2	32*	5
O=[N+]([O-])c1cc(/C=N/Nc2nc3ccccc3[nH]2)c(O)cc1O	/	/	/	40*	25	/	34*
CC1=C(C(=O)N2CCOCC2)CC(CC(=O)NC2CCCCC2)C(=O)N1Cc1ccc(C(C)(C)C)cc1 (configuration not stated)	98	/	/	/	/	/	/
CCn1c2ccccc2c2cc(NC(=O)CN(C)CC(=O)Nc3ccc(N4CCOCC4)cc3)ccc21	102	5	4	38*	-3	1	39*
O=C(O)c1cnc2ccc(Cl)cc2n1	104	/	/	/	/	/	/
COc1cccc(NC(=O)Nc2nc(-c3ccc(OC)c(OC)c3)cs2)c1	107	15	21	36*	8	2	14
Cc1cc(C)cc(NC(=O)COC(=O)CCC2CCCC2)c1	/	-2	1	22	/	14	/
C[C@@H](NC(=O)c1nc[nH]c1C(=O)N[C@@H](CCCCNC(=O)OC(C)(C)C)C(=O)OC(C)(C)C)c1ccccc1	101	7	8	35*	-5	-1	30*
Cc1ccc(C(C)NC(=S)NC2CCCCC2)c(C)c1 (configuration not stated)	113	2	6	/	9	-3	/
COc1ccccc1NC(=O)c1ccc(-c2nn(C)c(=O)c3ccccc23)cc1	110	3	6	0	2	-9	/
Cc1ccc(NC(=O)C(Nc2cccc(C)c2)c2ccccc2)cc1 (configuration not stated)	104	-4	-7	1	-3	-5	/
COc1ccc(NC(=O)COC(=O)c2ccc(S(=O)(=O)N3CCCC3)cc2)cc1OC	/	5	4	-3	/	3	/
CNS(=O)(=O)c1cc(C(=O)OCC(=O)NC2CCCc3ccccc32)ccc1Cl (configuration not stated)	88	1	2	3	0	9	/
CC(=O)Nc1ccc(NC(=O)C(Cc2ccccc2)NC(=O)C2CCC(C)CC2)cc1 (configuration not stated)	110	1	7	-9	-14	4	/
SMILES	Pemphigus Ab inh	PAFAH1B2 FP inh	PAFAH1B3 FP inh	pPAFAH inh	PfM18AAP inh	PAFAH2 inh	pPAFAH FP conf
NS(=O)(=O)c1ccc(CNC(=O)c2cc(=O)c3ccccc3o2)cc1	120	-2	4	3	-1	-2	/
COc1ccc(-c2csc(NC(=O)c3ccccc3NS(=O)(=O)c3ccc(F)c(F)c3)n2)cc1	97	12	13	50*	4	20	39*
CCOc1ccc(NS(=O)(=O)c2cc(C(=O)N3CCCC3)ccc2Cl)cc1	?	1	1	2	/	-1	/
O=C(c1ccccc1)c1ccc(OC(=O)N2CCOCC2)cc1	100	5	5	52*	-2	35*	53*
CC(OC(=O)c1ccc(NC(=O)CC#N)cc1)C(=O)Nc1nc(-c2ccccc2)cs1 (configuration not stated)	106	-26	-42	53*	/	-55	-18
CCOC(=O)C(C(=O)OCC)c1cc(Br)c2noc3c2c1C(=O)c1ccccc1-3	101	7	22	70*	-2	28	11
N#CC1C=Cc2c(ccc3ccccc23)N1C(=O)c1ccccc1 (configuration not stated)	/	4	-1	/	/	0	/
Cc1ccc(NC(=S)N(CCN(C)C)C(C)c2ccco2)cc1C (configuration not stated)	109	0	4	38*	-1	8	2
CSc1nc(N)nc2c1ncn2CC(=O)NCCCN1CCCC1=O	102	-4	5	0	/	4	/
CCOC(=O)C1=C(C)N(C[C@@H]2CC[C@@H](Cc3ccc(-c4ccccc4)cc3)O2)C(=O)NC1c1ccc(SCc2ccco2)c([N+](=O)[O-])c1 (some centres not stated)	97	1	0	56*	/	5	25*
Cc1cccc(C(=O)OCC(=O)NC(=O)NC2CCCCC2)c1	99	/	/	/	/	/	/
Cc1cc(C(=O)N/N=C/c2ccc([N+](=O)[O-])o2)c(C)o1	90	-1	8	42*	8	1	7
O=C(CSc1nc2[nH]ncc2c(=O)[nH]1)Nc1cc(C(F)(F)F)ccc1Cl	101	/	/	/	/	/	/
CCOC(=O)c1cc(-c2ccc(F)cc2)n(CCC(=O)NC2CCN(Cc3ccccc3)CC2)c1C	102	0	-2	40*	5	9	16
C[C@@H]1CN([C@H](C)CO)C(=O)c2cc(Br)cnc2O[C@@H]1CN(C)C(=O)Cc1ccccc1	102	/	/	/	/	/	/
COc1ccc(CNc2ncnc3c2[nH]c2cc(OC)c(OC)cc23)cc1	111	11	19	36*	2	12	22
CCCN(CCC)S(=O)(=O)c1cccc(-c2csc(C)n2)c1	93	1	1	10	1	0	/
CCn1ncc([N+](=O)[O-])c1C(=O)N1CCc2ccccc2C1	/	1	-4	-2	1	9	/
